64 compounds from PubChem BioAssay AID463212 (Sanford-Burnham Center for Chemical Genomics, 2010) can be followed below.

In all, about 330,000 compounds went through this assay and about 4,400 (1.3%) were called active. Many of the other results were omitted from the sample, so actives are more common in it than they were. Values without a mark were called inactive.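 Rule for the calls: active = growth inhibition of the mutant yeast at or above 50%; inactive = the rest.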

As usually defined, the inhibition is the drop in the measured response relative to a control, in per cent.

The test can be described thus: growth inhibition of tim23-1 ts yeast – luminescence, uHTS, primary screen (AID 463212).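 Note: temperature-sensitive mutant grown at 25 °C; plate controls were DMSO-treated mutant yeast for no effect and medium wells lacking yeast for full effect.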 The following applies: S. cerevisiae tim23-1 growth, BacTiter-Glo luminescence, 24 h; at 20 µM; stronger effect = higher value.
`Cc1ccc(C(=O)N/C(=C\c2ccco2)C(=O)NC2CCS(=O)(=O)C2)cc1` (centres undefined): the inhibition is 24.1%. For `CC(C)C[C@H](NC(=O)NCCc1ccc(Cl)cc1)C(=O)O`, the inhibition is 9.43%. For the compound `Cc1ccc(NS(=O)(=O)c2cn(C)c(=O)n(C)c2=O)c(C)c1`, the inhibition was 11%. In the case of `CC1=NN(C(=O)c2ccc(Br)cc2)C(O)(c2ccccc2)C1` (centres undefined), the inhibition was 29.5%. In the case of `COc1ccc(-c2cc(C)nc3nc(N)nn23)cc1`, the inhibition was 8.84%.

As for `O=S(=O)(c1cccc2nonc12)N1CCN(c2cccc(Cl)c2)CC1`, the inhibition is 22.8%. In the case of `O=c1c2ccccc2[nH]c(=S)n1CCN1CCC(=C(c2ccc(F)cc2)c2ccc(F)cc2)CC1`, the inhibition is 75.8% (active). The result for `O=C(CCCNS(=O)(=O)c1cccc2nsnc12)NCCN1CCN(c2ccccc2F)CC1` reads 1.63%; that for `CCCc1nnc(SCC(=O)N2C(C)CCCC2C)n1CC` (centres undefined), 1.57%.

`COc1ccc(CCNC(=O)c2cnc(Cl)c(Cl)c2)cc1`: the inhibition is 1.06%. Regarding `CCCCNC(=O)CCn1nc(-c2ccc(Cl)cc2)ccc1=O`, the inhibition is 18%. Turning to `COC(=O)c1ccc(/C=C2/C(=O)Oc3ccccc32)cc1`, the inhibition is 34.3%. Regarding `CCOc1ccccc1NC(=O)Cn1nnc(C(=O)NCc2cccs2)c1N`, the inhibition was 0.467%. The figure for `O=C(N/N=C\c1cc(Br)c(Br)o1)C1COc2ccccc2O1` (centres undefined) is 50.2% (active). Consider `O=C(CN1CCOCC1)N/N=C/c1ccc(-c2ccc(Br)cc2)o1`, for which the inhibition was 1.87%. Regarding `Clc1ccc(-c2nnc(-c3ccccc3)nc2N2CCSCC2)cc1`, the inhibition is 45.4%. For `COc1cccc(-c2nnc(NC(=O)c3ccc(S(=O)(=O)N(CC(C)C)CC(C)C)cc3)o2)c1`, the inhibition was 11.6%. The figure for `O=S(=O)(NCCCc1ccccc1)c1ccc(Br)cc1` is 33.6%.

Consider `O=C(NC1CCCCC1)c1ccc(-c2ccc(Cl)cc2)o1`, for which the inhibition was 45.4%. As for `Cc1cc2c(cc1C)N(C(=O)CN1C(=O)c3ccccc3C1=O)C(C)(C)c1ssc(=S)c1-2`, the inhibition was 30.3%. Turning to `CC(=O)N1N=C(c2ccncc2)OC1(Cc1ccccc1)Cc1ccccc1`, the inhibition was 52.9% (active). With `CCc1ccc(Nc2n[n+](-c3ccccc3)c(-c3cccc(Cl)c3Cl)s2)cc1`, the inhibition was 36.3%. On to `COc1ccc2c(c1)cc1n2CCN=C1NN`, for which the inhibition is 45.5%. With `Cc1cccc(-c2nc3ccc(C(=O)NCCN4CCN(C)CC4)cc3nc2-c2cccc(C)c2)c1`, the inhibition is 25.1%. In the case of `COc1ccc(C(=O)CC(=O)c2ccc(C)cc2)c(O)c1`, the inhibition is 29.8%. The figure for `O=C(COC(=O)C1CCCCC1)Nc1ccc([N+](=O)[O-])cc1` is 2.5%; for `COc1cc(/C=C2/C(=O)ON=C2C)ccc1OCc1ccccc1F` it is 66.9% (active). Turning to `O=C(CN(C(=O)c1csnn1)c1ccc(Br)cc1)NC1CCCC1`, the inhibition was 6.83%. As to `C=C1CCC(N(O)c2cc(C)on2)C(=C)CCC2C1CC2(C)C` (centres undefined), the inhibition is 55.5% (active). Regarding `COc1ccc(/C=C2/C(=O)OCc3cc(OC)c(OC)cc32)c(OC)c1`, the inhibition was 23.4%. Take `CC(C)(C)c1ccc(C(=O)N2CCN(CCNC(=O)C(=O)Nc3ccc(F)cc3)CC2)cc1`: the inhibition was 16.2%. For `Cc1ccc(C(=O)O/N=C(\N)c2ccccn2)cc1Cl`, the inhibition was 6.93%.

Turning to `CC(=O)n1cc([C@@H]2C=C(C(=O)N3CCN(Cc4ccc5c(c4)OCO5)CC3)O[C@H](OCc3ccc(CO)cc3)C2)c2ccccc21`, the inhibition is 5.34%. For `CC1Sc2ccc(C(=O)NCc3ccccc3Cl)cc2NC1=O` (centres undefined), the inhibition was 9.69%.

`COc1cc(C2CC(=O)Oc3cc(OC)c(OC)c(OC)c32)cc(OC)c1OC` (centres undefined): the inhibition was 27.3%. The figure for `N#Cc1ccc(C(c2ccc(C#N)cc2)n2cncn2)cc1` is 9.59%; for `COc1ccccc1CCCNC(=O)C1CCC(=O)N(CCN2CCOCC2)C1` (centres undefined) it is -0.497%.

In the case of `COc1ccc(/C(N)=N/OC(=O)CCCc2ccccc2)cc1`, the inhibition is 71.1% (active). For the compound `COc1ccc(/C=N/Nc2ccccc2C(=O)O)cc1`, the inhibition was 17%.

Regarding `COc1ccc(C(C(=O)NCC2CCCO2)N(C(=O)Cn2nnc3ccccc32)c2ccc(NC(C)=O)cc2)cc1OC` (centres undefined), the inhibition was 15.6%. Consider `CCN(CC)c1ccc(NC(=O)C2CCC(CNc3c(N4CCCC4)c(=O)c3=O)CC2)c(C)c1` (centres undefined), for which the inhibition was 2.65%. The figure for `Nc1nnnn1CC(=O)N/N=C/c1ccc(-c2cccc(Cl)c2)o1` is 1.59%; for `CCOc1cccc(=O)c2c(C)n(CC3CCCO3)c(C)c12` (centres undefined) it is -1.14%; for `Cc1ccc(C2CC(=O)NC(SCC(=O)OCc3ccccc3)=C2C#N)o1` (centres undefined) it is 59.1% (active).

As for `C=CCn1nc(-c2ccccc2)c2c(C)onc2c1=O`, the inhibition was 6.39%. On to `COc1cc(NS(=O)(=O)c2ccc3ccccc3c2)c2ncccc2c1`, for which the inhibition was 26.4%. The figure for `CC(C)NC(=O)NNc1c(Cl)cncc1Cl` is 2.69%; for `O=C(Nc1ccccc1)c1cc2ccccc2[nH]1` it is -6.12%.

With `c1ccc(-c2nnc(N3CCOCC3)c3ccccc23)cc1`, the inhibition is -18.2%. Turning to `CCOCCCNC(=O)Cc1cc(=O)[nH]c(=O)[nH]1`, the inhibition was -8.09%. For `CCC(C)c1ccc(NC(=O)COC(=O)C2CCCC2)cc1` (centres undefined), the inhibition is 56.9% (active).

As to `O=C(Oc1ccc([N+](=O)[O-])cc1)c1ccc2ccccc2n1`, the inhibition was 69.8% (active). For the compound `COCCNC(=O)CN1C(=O)CSc2ncccc21`, the inhibition was 11.6%. As for `Cc1cc(C)nc(SCC(=O)N(C)C)n1`, the inhibition is 3.33%. Consider `Cn1nc(C(F)(F)F)c2cc(NC(=O)OCC(C)(C)C)sc21`, for which the inhibition is 50.2% (active). Turning to `CCOc1cc2[nH]c(=S)n(CCN3CCCCC3C)c(=O)c2cc1OCC` (centres undefined), the inhibition was 14.8%. `Cc1ccc(C(=O)COc2cccc(NC(=O)c3ccco3)c2)cc1`: the inhibition is 54.5% (active). With `COc1ccccc1CNC(=O)C1Cc2ccccc2C(=O)O1` (centres undefined), the inhibition is 17.7%.

With `CCCCCCc1cc2cc(-c3nnc(-c4ccccc4)o3)c(=O)oc2cc1O`, the inhibition is 7.67%.

`Cc1cccc(/C=N/NC(=O)CNc2cccc3ccccc23)n1`: the inhibition is 17.8%. Turning to `COc1ccc(C2CC(c3ccc(C)cc3)Nc3ncnn32)cc1` (centres undefined), the inhibition is 27.1%. The result for `CCCOc1ccc(/C(O)=C2/C(=O)C(=O)N(CCN(C)C)C2c2ccc(OC)c(OC)c2)cc1` (centres undefined) reads 3.19%.

In the case of `O=C1c2ccccc2S(=O)(=O)N1CC(O)Cn1c2ccccc2c2ccccc21` (centres undefined), the inhibition is 84.5% (active).

Turning to `COC(=O)c1ccc2ccccc2c1OC1OC(CO)C(O)C(O)C1NC(C)=O` (centres undefined), the inhibition is 2.47%.
